CHT block – human CHT choline transport inhibition | CHT-expressing cells, membrane potential dye, choline response; active compounds read low | B-score at 10 µM | 310,000 compounds, 0.86% hits | AID 488975;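 active means B-score over 3 SD under the library average, and starting fluorescence ratio not unusually high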;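 further: choline stimulus applied at its EC90 after an EC20 pre-addition; B-score computed on integrated fluorescence ratio after choline addition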
Target sequence (Q9GZV3 whole entry, looked up): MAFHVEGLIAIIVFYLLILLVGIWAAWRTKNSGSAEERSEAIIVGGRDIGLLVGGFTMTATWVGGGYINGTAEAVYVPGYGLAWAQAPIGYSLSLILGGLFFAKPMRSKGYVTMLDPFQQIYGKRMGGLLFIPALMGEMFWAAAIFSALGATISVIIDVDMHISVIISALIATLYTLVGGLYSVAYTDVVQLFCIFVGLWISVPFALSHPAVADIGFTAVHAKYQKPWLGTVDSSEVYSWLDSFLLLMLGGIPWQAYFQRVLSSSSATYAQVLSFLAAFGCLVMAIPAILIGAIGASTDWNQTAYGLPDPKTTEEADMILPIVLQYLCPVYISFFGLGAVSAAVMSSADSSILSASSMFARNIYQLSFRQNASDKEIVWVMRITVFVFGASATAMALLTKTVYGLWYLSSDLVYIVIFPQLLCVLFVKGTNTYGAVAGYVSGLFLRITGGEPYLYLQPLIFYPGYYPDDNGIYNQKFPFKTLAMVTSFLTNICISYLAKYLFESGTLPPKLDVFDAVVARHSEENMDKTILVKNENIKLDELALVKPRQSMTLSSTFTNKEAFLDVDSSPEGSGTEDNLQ
VLA-4 inh – inhibition in a human VLA-4 binding assay; inhibition, % (about 7 µM as worked out from the volumes in the protocol); P13612; VLA-4 expressing cells, ligand binding flow cytometry; 330,000 compounds, 0.2% hits; in the data active means inhibition above about 50%
Platelet DG rel – modulates dense granule release in human platelets. 300,000 compounds, 0.22% hits. human platelet-rich plasma, SFLLRN dense granule ATP release, luminescence. AID 1663. inhibition, %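 (compounds screened at 7.5 µM in platelet-rich plasma)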;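 active means mean replicate score, as percent of positive control, at or above 50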
CHT PAM – allosteric activators of human choline transporter CHT | CHT-expressing cells, membrane potential dye, choline EC20; active compounds read high; LV-AA mutant CHT in HEK293 cells | B-score at 10 µM | 310,000 compounds, 0.49% hits;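 active means initial fluorescence not abnormally high and integrated response B-score, plate-corrected, over 3 SD above library mean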
HIF act – HIF pathway transcriptional activation | 300,000 compounds, 0.32% hits | activation, % at 7.5 µM (by protocol) | U2OS HRE-luciferase reporter, luminescence; normalized: DMSO 0%, desferrioxamine 100%;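 active means mean activation of at least 10% of the iron chelator positive control signal, with at least half of replicates also reaching 10%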
AI-2 QS mod – modulators of Vibrio harveyi AI-2 quorum sensing system. Vibrio harveyi JMH597 AI-2 luminescence/OD600 ratio, 9 h; active compounds read low; strain lacks LuxN and CqsS sensors; 0 = neutral-control median. 300,000 compounds, 0.4% hits. activity change, % at 7.5 µM. AID 2094; in the data active means activity change below about -75%, passing the limit was not always enough;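 further: luminescence divided by OD600 gain over 9 h not by final OD600 alone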
Starred values were filed as active, the others as inactive; i = inactive; nt = no result given. This is a sample that favours compounds with a hit; in the whole collection about 2.2% have one here.

SMILES	CHT block	VLA-4 inh	Platelet DG rel	CHT PAM	HIF act	AI-2 QS mod
CSc1cnc2c(=O)n(C)c(=O)[nH]c2n1	i	4	-4	i	2	5
O=C(CCC(=O)c1ccc(F)cc1)Nc1cc(Cl)cc(Cl)c1	i	15	1	i	3	-79*
COCCN1C(=O)N(c2cccc(C)c2)C(=O)C1CC(=O)Nc1cc(OC)cc(OC)c1 (centres undefined)	i	4	0	i	0	13
Cc1ccc(-n2c(N)c(C#N)c(-c3ccccc3)c(C#N)c2=O)cc1	i	32	87*	i	0	20
O=C(C1=C[C@H](C2CC2)C[C@H](OCc2ccc(CO)cc2)O1)N1CCN(Cc2ccc3c(c2)OCO3)CC1	-5.3*	-6	-4	i	1	21
CSc1ncccc1C(=O)OCC(=O)N1CC(=O)Nc2ccccc21	nt	0	nt	nt	nt	nt
Cc1cccc(OCC(=O)O/N=C(\N)c2ccccn2)c1C	i	-4	nt	i	3	-93*
COc1ccc(C(=O)c2coc3c2C(=O)C(=O)c2ccccc2-3)cc1	i	4	-7	i	2	-92*
c1ccc(-c2nnc3sc(-c4cc5ccccc5o4)nn23)cc1	i	0	6	i	17*	19
COc1ccccc1-c1cc(C(=O)Nc2cccnc2)no1	i	13	-6	11*	0	7
Cc1cc(-c2nnc(SCC(=O)NC3CC3)n2C(C)C)cs1	i	9	13	i	0	21
CCOC(=O)N1CCN(C(=O)CCCN2C(=O)CSc3nc(C)cc(C)c32)CC1	i	-2	53*	i	0	12
CC(C)[C@H](NC(=O)OCc1ccccc1)C(=O)N[C@@H](Cc1c[nH]c2ccccc12)C(=O)O	i	25	-3	i	0	4
O=C(OCc1cc(Cl)ccc1OC(F)F)c1ccc([N+](=O)[O-])o1	i	1	2	i	0	-99*
Cc1ccc(C)c(N2CCN(C(=O)Cc3c(C(=O)O)[nH]c4ccc(Cl)cc34)CC2)c1	i	-8	-5	i	-1	11
Cc1ccc(-n2[nH]c(C)c(/C=N/NC(=O)c3ccc([N+](=O)[O-])cc3)c2=O)c(C)c1	i	-2	-3	7.5*	0	13
CCc1nnc(NS(=O)(=O)c2ccc(NC(=O)OC)cc2)s1	i	4	-6	i	0	36
COc1ccc(/C=N/NC(=O)c2nc(-c3ccccc3)n(-c3ccccc3)n2)cc1	i	2	-18	i	1	49
CC1(C)NC(=O)N(CC(=O)OCC(=O)c2ccc(Br)s2)C1=O	nt	0	nt	nt	nt	nt
CCCCNC(=O)[C@@H]1CSC2c3ccccc3C(=O)N21 (some centres undefined)	i	10	0	i	-1	-7
CCCCNc1c2c(nc3c(-c4ccccc4)c(C)nn13)CCC2	i	1	0	i	0	15
CCCn1c(SCC(=O)N2CCc3ccccc3C2)nc2c1c(=O)n(C)c(=O)n2C	i	4	-6	i	735*	9
CCOc1ccc(Cl)cc1S(=O)(=O)N1CCCC1	i	3	-1	i	0	28
CC(C)c1nc(CNC(=O)CCc2nnc(-c3ccsc3)o2)cs1	i	3	0	i	49*	20
CCCN(C(=O)COC(=O)Cn1c(=O)oc2ccccc21)c1c(N)n(Cc2ccccc2)c(=O)[nH]c1=O	i	-13	21	i	0	7
SMILES	CHT block	VLA-4 inh	Platelet DG rel	CHT PAM	HIF act	AI-2 QS mod
O=C1CCC([N+](=O)[O-])C(c2ccc(Cl)c([N+](=O)[O-])c2)N1 (centres undefined)	i	2	-3	i	-1	8
COc1cccc(/C=N/Nc2ccc([N+](=O)[O-])cn2)c1O	i	-26	13	i	50*	27
COc1cc(C(=O)Oc2ccccc2/C=N/NC(=O)c2ccc(C)c(Cl)c2)cc(OC)c1OC	i	13	24	i	1	8
CCCN1C(=O)c2ccccc2NC1c1ccc(Cl)c(Cl)c1 (centres undefined)	i	4	0	7.3*	1	7
CC(=O)Oc1ccc(-c2nc(-c3cccnc3)no2)cc1	i	1	79*	i	3	7
COc1ccc2c(c1)C=C([C@@H]1C[C@H]3CN(c4ccccc4)C(=O)[C@]34CCCN14)CO2	i	-18	-9	i	0	3
COC(=O)c1ccccc1NC(=O)Nc1ccc2c(c1)OCO2	i	9	74*	i	2	15
CCOC(=O)C1CCN(C(=O)C2CCCN(c3ncnc4c3nc3n4CCCCC3)C2)CC1 (centres undefined)	i	-9	1	i	400*	10
CCOC(=O)C1CCCN(C(=O)c2ccc3nc(-c4ccccc4)c(-c4ccccc4)nc3c2)C1 (centres undefined)	i	7	-2	i	17*	29
CC1CC(C)CN(C(=O)C2CCCN(c3ncnc4c3nc3n4CCCCC3)C2)C1 (centres undefined)	i	-1	1	i	0	-76*
O=C(CCc1ccccc1)N=C1SC2CS(=O)(=O)CC2N1c1ccccc1 (centres undefined)	i	3	11	i	0	26
Cc1cc([N+](=O)[O-])ccc1NC(=O)C(C)N1CCN(c2ccccn2)CC1 (centres undefined)	i	26	12	i	-2	13
O=[N+]([O-])c1ccc(S(=O)(=O)N(CCCN2CCOCC2)Cc2cccs2)cc1	i	0	2	i	1	13
Oc1ccc(N=Nc2ccc3ccccc3c2)cc1	i	-1	54*	i	-19	2
Cc1cc(-c2nnnn2-c2cc(Cl)cc(Cl)c2)no1	i	2	-24	i	13*	-5
O=C1C=C(c2ccc3c(c2)OCO3)CCC1	i	43	-4	i	1	12
CCCOC(=O)NC1C(NC(=O)OCCC)N(C)C(=O)N1C (centres undefined)	i	2	-9	i	153*	-1
Cc1ccc(Nc2cc(C)nc3ccc(C)cc23)cc1	i	-10	-3	i	-28	33
O=C(Cn1cnc([N+](=O)[O-])n1)N/N=C/c1cc(Cl)ccc1O	i	12	-4	i	15*	-84*
COc1ccccc1NC(=O)CCCCCN1C(=O)c2cccc([N+](=O)[O-])c2C1=O	i	17	3	i	-1	30
CC1(C)Cc2c(C#N)c(SCCC#N)nc(N3CCOCC3)c2CO1	i	15	6	i	35*	7
O=C(Nc1ccccc1)Nc1ncc([N+](=O)[O-])s1	nt	nt	27	nt	1	-86*
CCOc1ccc(S(=O)(=O)N2CCC(C(=O)Nc3cc(S(C)(=O)=O)ccc3Cl)CC2)cc1	nt	6	nt	nt	nt	nt
